What was measured:
Test in all cases: DAPPL (digital affinity profiling via proximity ligation, sequencing); 10 mM Tris-HCl pH 7.5, 50 mM NaCl, 1 mM DTT, 4% glycerol, room temperature, 30 min; GST-TFs on glutathione beads, 16-mer random dsDNA library, 0.1% formaldehyde crosslink after washing; high values mean tight binding
Details in all cases: protein: recombinant; tags: N-terminal GST; dsDNA, one strand shown
GABPA = biological target: T1, GABPA (Homo sapiens, UniProt Q06546 1-454)
T1 sequence: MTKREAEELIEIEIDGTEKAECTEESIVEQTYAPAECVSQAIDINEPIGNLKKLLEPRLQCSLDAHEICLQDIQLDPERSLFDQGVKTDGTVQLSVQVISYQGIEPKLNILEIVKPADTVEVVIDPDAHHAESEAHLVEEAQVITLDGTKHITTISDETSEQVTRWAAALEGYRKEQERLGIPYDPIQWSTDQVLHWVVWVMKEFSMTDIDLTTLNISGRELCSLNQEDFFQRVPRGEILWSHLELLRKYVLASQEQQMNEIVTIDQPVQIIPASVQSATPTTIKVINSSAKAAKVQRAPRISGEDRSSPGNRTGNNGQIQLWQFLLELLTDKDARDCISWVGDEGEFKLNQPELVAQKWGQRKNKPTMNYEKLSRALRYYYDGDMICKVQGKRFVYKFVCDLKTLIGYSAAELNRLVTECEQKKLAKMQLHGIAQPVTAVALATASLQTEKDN
Summary of the method: (§1)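 Yeast served to express human transcription factors as GST fusions, which were then captured on glutathione beads and labelled with DNA barcodes. Pooled with a tag-only sample, they were incubated with 200 nmole of a 16-mer random double-stranded DNA library for 30 min at room temperature in Tris/NaCl/DTT/glycerol buffer, washed, crosslinked with 0.1% formaldehyde, ligated by proximity, amplified by PCR and sequenced. Dividing each hexamer's read frequency for a factor by its frequency for the tag-only sample gives the binding signal.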

ELK3 = biological target: T2, ELK3 (Homo sapiens, UniProt P41970 1-407)
T2 sequence: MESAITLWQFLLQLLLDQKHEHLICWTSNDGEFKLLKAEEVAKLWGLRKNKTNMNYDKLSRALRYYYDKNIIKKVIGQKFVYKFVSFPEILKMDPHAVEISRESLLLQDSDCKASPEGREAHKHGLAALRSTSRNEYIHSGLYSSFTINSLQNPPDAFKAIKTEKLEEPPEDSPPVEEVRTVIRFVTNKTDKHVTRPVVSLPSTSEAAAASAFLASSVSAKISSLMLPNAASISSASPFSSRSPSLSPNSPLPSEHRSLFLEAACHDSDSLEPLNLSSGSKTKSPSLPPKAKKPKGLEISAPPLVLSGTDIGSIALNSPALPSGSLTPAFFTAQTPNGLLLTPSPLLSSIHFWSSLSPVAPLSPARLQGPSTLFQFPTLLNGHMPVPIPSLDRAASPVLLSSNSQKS
Summary of the method: as §1

ETV2 = biological target: T3, ETV2 (Homo sapiens, UniProt O00321 1-342)
T3 sequence: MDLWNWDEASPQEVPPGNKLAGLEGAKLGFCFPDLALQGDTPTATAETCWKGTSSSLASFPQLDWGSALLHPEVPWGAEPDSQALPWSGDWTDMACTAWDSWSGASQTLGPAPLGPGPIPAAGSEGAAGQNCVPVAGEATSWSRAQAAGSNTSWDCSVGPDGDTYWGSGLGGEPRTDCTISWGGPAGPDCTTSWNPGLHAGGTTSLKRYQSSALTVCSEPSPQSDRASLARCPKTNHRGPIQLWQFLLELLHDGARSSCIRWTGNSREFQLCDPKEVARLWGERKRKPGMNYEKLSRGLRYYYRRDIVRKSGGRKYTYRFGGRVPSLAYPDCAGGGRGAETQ
Summary of the method: as §1

ETV1 = ETV1 (Homo sapiens, UniProt P50549 1-477)
Summary of the method: as §1

ERF = biological target: T4, ERF (Homo sapiens, UniProt P50548 1-548)
T4 sequence: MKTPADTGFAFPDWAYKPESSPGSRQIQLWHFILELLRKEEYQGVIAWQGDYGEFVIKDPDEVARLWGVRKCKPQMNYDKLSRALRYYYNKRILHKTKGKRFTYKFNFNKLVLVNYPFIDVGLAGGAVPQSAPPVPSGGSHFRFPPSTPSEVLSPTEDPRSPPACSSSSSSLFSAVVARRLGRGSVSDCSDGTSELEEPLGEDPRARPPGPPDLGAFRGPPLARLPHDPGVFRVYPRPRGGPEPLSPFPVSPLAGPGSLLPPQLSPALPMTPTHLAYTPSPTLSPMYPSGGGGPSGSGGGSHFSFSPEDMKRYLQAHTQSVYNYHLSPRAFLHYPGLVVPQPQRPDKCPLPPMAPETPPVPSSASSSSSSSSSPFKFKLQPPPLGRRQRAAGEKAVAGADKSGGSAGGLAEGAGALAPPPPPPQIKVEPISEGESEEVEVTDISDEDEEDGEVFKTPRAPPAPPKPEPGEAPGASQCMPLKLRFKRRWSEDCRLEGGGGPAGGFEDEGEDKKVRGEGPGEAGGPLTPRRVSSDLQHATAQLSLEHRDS
Summary of the method: as §1

ELK1 = biological target: T5, ELK1 (Homo sapiens, UniProt P19419 1-428)
T5 sequence: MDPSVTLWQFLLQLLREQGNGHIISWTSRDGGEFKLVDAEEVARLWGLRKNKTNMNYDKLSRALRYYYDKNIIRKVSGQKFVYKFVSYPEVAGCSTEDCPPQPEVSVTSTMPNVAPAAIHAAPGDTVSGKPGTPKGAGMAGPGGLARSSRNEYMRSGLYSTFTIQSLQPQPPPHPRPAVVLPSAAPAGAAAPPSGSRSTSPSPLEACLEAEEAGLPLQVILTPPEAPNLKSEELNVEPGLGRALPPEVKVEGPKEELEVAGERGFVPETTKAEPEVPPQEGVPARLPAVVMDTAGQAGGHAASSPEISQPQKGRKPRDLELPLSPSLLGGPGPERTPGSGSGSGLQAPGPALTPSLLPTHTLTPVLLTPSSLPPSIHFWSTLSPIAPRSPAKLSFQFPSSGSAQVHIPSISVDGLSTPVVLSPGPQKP
Summary of the method: as §1

SPIB = SPIB (Homo sapiens, UniProt Q01892 1-262)
Summary of the method: as §1

SPIC = biological target: T6, SPIC (Homo sapiens, UniProt Q8N5J4 1-248)
T6 sequence: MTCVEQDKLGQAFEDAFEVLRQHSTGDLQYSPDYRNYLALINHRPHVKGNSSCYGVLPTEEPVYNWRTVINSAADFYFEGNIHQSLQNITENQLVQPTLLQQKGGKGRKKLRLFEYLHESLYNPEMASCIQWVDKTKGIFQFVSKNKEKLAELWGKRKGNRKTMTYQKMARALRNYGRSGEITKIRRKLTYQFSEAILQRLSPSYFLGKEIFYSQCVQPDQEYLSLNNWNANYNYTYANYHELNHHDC
Summary of the method: as §1

ELF4 = ELF4 (Homo sapiens, UniProt Q99607 1-663)
Summary of the method: as §1

ELK4 = biological target: T7, ELK4 (Homo sapiens, UniProt P28324-2 1-405)
T7 sequence: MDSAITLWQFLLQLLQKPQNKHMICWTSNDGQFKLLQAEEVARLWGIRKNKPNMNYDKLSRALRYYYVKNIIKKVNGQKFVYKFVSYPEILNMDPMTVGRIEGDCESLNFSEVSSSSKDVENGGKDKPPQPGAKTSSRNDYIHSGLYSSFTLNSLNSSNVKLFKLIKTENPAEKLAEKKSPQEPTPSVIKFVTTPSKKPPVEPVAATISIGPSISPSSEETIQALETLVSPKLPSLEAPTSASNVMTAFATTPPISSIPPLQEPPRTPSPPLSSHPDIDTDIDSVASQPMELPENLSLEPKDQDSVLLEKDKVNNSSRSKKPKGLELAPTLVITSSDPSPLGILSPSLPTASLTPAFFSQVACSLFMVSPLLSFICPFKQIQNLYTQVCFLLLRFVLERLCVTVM
Summary of the method: as §1

ELF3 = biological target: T8, ELF3 (Homo sapiens, UniProt P78545 1-371)
T8 sequence: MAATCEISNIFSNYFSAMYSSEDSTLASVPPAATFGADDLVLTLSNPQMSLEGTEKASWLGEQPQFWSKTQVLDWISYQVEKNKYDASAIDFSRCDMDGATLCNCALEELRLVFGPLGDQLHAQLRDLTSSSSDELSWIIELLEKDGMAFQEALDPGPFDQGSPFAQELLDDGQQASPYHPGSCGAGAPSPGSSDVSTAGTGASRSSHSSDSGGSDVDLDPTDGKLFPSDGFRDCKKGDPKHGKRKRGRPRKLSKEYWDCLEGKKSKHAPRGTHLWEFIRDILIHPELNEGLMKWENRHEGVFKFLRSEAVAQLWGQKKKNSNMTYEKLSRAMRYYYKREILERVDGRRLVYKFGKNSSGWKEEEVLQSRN
Summary of the method: as §1

ETV3L = biological target: T9, ETV3L (Homo sapiens, UniProt Q6ZN32 1-361)
T9 sequence: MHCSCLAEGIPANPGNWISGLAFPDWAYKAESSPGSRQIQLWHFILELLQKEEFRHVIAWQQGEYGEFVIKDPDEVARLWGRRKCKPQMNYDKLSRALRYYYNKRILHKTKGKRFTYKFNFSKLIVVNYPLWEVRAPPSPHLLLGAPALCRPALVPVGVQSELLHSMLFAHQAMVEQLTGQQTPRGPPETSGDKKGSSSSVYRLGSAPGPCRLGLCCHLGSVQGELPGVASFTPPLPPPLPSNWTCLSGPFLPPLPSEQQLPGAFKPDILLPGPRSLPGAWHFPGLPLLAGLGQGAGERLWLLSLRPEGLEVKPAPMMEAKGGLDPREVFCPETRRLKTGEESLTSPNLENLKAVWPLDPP
Summary of the method: as §1

ETV7 = biological target: T10, ETV7 (Homo sapiens, UniProt Q9Y603 1-341)
T10 sequence: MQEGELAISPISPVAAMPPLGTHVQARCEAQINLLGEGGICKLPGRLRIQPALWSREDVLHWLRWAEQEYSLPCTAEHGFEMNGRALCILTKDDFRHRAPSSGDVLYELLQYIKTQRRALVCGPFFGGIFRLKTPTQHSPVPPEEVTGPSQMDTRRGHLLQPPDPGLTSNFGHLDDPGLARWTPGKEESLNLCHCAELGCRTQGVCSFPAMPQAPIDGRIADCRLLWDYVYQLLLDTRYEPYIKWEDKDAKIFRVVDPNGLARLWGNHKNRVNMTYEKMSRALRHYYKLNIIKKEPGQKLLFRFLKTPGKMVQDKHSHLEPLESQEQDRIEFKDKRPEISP
Summary of the method: as §1

ETV3 = biological target: T11, ETV3 (Homo sapiens, UniProt P41162-2 1-143)
T11 sequence: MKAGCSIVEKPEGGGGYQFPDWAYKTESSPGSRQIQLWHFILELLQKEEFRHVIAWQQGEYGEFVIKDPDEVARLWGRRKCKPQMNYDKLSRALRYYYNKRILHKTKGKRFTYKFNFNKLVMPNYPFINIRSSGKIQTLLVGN
Summary of the method: as §1

Sequence of ETV1 (P50549 whole entry): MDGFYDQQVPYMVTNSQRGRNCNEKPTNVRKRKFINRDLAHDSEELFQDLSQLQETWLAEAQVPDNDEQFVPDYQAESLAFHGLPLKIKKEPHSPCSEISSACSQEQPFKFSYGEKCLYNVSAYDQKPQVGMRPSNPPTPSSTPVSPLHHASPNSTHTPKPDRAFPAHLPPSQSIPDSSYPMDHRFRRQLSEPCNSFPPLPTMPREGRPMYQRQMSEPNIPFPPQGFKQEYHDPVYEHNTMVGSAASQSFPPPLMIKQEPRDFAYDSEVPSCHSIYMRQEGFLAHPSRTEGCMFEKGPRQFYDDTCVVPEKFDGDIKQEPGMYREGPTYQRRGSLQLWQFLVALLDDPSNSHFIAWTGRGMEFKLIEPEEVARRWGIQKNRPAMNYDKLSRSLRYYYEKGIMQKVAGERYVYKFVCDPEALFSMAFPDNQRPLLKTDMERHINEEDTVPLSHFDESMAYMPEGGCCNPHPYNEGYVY
Sequence of SPIB (Q01892 whole entry): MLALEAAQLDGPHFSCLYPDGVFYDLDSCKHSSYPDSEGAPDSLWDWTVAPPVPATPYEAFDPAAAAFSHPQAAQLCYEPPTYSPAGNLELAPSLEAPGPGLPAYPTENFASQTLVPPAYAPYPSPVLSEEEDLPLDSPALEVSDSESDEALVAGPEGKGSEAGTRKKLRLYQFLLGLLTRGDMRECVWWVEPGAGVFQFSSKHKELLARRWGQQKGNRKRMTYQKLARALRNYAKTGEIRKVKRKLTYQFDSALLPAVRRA
Sequence of ELF4 (Q99607 whole entry): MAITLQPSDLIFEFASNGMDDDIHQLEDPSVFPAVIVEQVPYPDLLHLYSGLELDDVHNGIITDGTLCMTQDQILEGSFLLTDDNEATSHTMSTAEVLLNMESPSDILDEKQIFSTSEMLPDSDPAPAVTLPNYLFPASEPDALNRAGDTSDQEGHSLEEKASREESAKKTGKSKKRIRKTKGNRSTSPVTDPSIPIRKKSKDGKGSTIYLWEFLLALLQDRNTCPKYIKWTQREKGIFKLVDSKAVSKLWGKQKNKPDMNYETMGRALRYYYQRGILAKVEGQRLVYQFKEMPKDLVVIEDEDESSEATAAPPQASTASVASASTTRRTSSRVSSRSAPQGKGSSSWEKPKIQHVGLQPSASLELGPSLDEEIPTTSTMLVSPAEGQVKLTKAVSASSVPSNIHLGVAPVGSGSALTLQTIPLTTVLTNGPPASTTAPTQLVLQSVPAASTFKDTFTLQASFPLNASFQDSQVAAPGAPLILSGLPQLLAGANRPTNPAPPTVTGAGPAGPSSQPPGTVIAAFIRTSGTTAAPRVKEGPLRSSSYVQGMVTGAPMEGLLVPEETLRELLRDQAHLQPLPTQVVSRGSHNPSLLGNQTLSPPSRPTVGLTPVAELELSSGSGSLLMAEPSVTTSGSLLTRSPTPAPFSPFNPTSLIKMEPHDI

Row | Sequence | binding signal (GABPA) | binding signal (ELK3) | binding signal (ETV2) | binding signal (ETV1) | binding signal (ERF) | binding signal (ELK1) | binding signal (SPIB) | binding signal (SPIC) | binding signal (ELF4) | binding signal (ELK4) | binding signal (ELF3) | binding signal (ETV3L) | binding signal (ETV7) | binding signal (ETV3)
1 | AGCTCG | 1.04 fold enrichment (6-mer frequency, TF over GST control) | 1.04 fold enrichment (6-mer frequency, TF over GST control) | 1 fold enrichment (6-mer frequency, TF over GST control) | 1.01 fold enrichment (6-mer frequency, TF over GST control) | 1.08 fold enrichment (6-mer frequency, TF over GST control) | – | – | – | – | – | – | – | – | –
2 | CGCGCG | 1.05 fold enrichment (6-mer frequency, TF over GST control) | 1.04 fold enrichment (6-mer frequency, TF over GST control) | 1.05 fold enrichment (6-mer frequency, TF over GST control) | – | – | 1.07 fold enrichment (6-mer frequency, TF over GST control) | 1.11 fold enrichment (6-mer frequency, TF over GST control) | 1.14 fold enrichment (6-mer frequency, TF over GST control) | 1 fold enrichment (6-mer frequency, TF over GST control) | 1.14 fold enrichment (6-mer frequency, TF over GST control) | 1.06 fold enrichment (6-mer frequency, TF over GST control) | 1.07 fold enrichment (6-mer frequency, TF over GST control) | 1.03 fold enrichment (6-mer frequency, TF over GST control) | 1.1 fold enrichment (6-mer frequency, TF over GST control)

Source: article PMC7862700, “An all-to-all approach to the identification of sequence-specific readers for epigenetic DNA modifications on cytosine”
